Screens deposited in PubChem by several laboratories.
An excerpt weighted towards active compounds, which were near 27% of everything screened.
CYP2C9 inh = blocks human cytochrome P450 2C9. CYP2C9 Supersomes, luciferin-H conversion, luminescence. inhibition, % at 5 µM. 20% of 96,000 active;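 active = blocking of liver enzyme CYP2C9 beyond about 50% at 5 µM, limit read from the data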
sEH act = soluble epoxide hydrolase (human) activation | 0.04% of 91,000 active | P34913 | purified human sEH enzymatic activity, activator screen | activation, % at 2 µM | AID 717; in the data active = activation above about 37%
sEH inh = soluble epoxide hydrolase (human) inhibition | 0.34% of 91,000 active | P34913 | recombinant human sEH enzymatic activity assay | inhibition, % at 2 µM | AID 707; in the data active = inhibition above about 80%
CYP2C9 act = CYP2C9 (human) activation; 1.4% of 96,000 active; AID 1024; activation factor at 5 µM; recombinant CYP2C9, luciferin-H conversion, luminescence; active compounds read high; factor 1 = untreated enzyme, 0 = blocked; P11712;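 active = activation factor of 2 or more for CYP2C9 at a 5 µM dose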;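 also: 0 = sulfaphenazole-blocked wells and 1 = vehicle-only wells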
CYP2C19 act = cytochrome P450 2C19 (human) activation | AID 1025 | activation factor at 5 µM | recombinant CYP2C19, luciferin-H EGE luminescence; active compounds read high; 0 = fully inhibited enzyme, 1 = untreated enzyme | P33261 | 96,000 tested, under 10 active;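 active = activation factor of at least 2 at 5 µM in the primary screen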;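 also: 0 = wells with 2.5 mM tranylcypromine and 1 = vehicle-only wells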
Target sequence (P33261 whole entry, looked up): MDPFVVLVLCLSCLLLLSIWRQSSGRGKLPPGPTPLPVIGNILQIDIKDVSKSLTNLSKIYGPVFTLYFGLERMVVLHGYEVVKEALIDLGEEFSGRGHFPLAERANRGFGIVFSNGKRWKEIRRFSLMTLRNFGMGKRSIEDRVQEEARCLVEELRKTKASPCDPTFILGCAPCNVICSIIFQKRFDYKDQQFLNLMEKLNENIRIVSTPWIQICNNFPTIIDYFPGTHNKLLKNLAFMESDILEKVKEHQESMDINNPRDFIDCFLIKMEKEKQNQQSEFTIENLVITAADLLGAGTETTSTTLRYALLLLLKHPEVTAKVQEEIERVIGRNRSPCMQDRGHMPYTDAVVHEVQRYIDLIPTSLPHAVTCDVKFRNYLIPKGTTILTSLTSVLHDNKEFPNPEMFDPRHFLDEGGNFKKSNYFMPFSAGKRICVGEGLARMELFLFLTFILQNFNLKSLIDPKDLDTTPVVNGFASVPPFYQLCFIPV
CYP2C19 inh = inhibitors of human CYP2C19. 21% of 96,000 active. CYP2C19 Supersomes, luciferin-H EGE luminescence, 30 min. inhibition, % at 5 µM. P33261;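 active = CYP2C19 inhibition above a set limit at 5 µM in the primary screen, cut at about 50% in these data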;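 also: plate controls were negative control wells for no effect and 2.5 mM tranylcypromine positive control for full effect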
* = called active by the depositor.

Screening CC(C)NC(=S)NN(c1ccccc1)c1ccccc1 returned CYP2C9 inh 51.0*, sEH act -5.3, sEH inh 7.0, CYP2C9 act 0.5, CYP2C19 act 0.4 and CYP2C19 inh 61.5*.
`COc1ccc(N2CCN(C(=O)CSc3nnc4n3C(C)(C)Cc3ccccc3-4)CC2)cc1` gave CYP2C9 inh 4.7, sEH act 9.2, sEH inh -7.6, CYP2C9 act 1, CYP2C19 act 0.4 and CYP2C19 inh 58.0*.
`Cc1c(Cl)cccc1-n1c(SCC(=O)NCc2ccccc2Cl)nnc1-c1ccncc1` gave CYP2C9 inh 80.6*, sEH act -62.6, sEH inh 63.3, CYP2C9 act 0.2, CYP2C19 act 0.1 and CYP2C19 inh 93.6*.
For O=C(COc1ccc(Cl)cc1Cl)NC(=O)N1CCOCC1 the results were CYP2C9 inh -12.9, sEH act -4.1, sEH inh 8.7, CYP2C9 act 1.1, CYP2C19 act 0.5 and CYP2C19 inh 52.0*.
Screening CCn1c(COc2ccc(=O)n(-c3ccccc3)n2)nnc1SCc1cccc(OC)c1 returned CYP2C9 inh 53.0*, sEH act -4.8, sEH inh 3.6, CYP2C9 act 0.5, CYP2C19 act 0.8 and CYP2C19 inh 16.7.
C=CCN(C(=O)CN1CCOCC1)c1nc(C)c(-c2ccccc2)s1 was read as CYP2C9 inh 32.3, CYP2C9 act 0.7, CYP2C19 act 0.3 and CYP2C19 inh 69.5*.
Cc1ccc(NC(=O)CSC2=C(C#N)C(c3ccco3)C3=C(CC(C)(C)CC3=O)N2)cc1 (centres undefined) was read as CYP2C9 inh 95.7*, sEH act -0.1, sEH inh 1.5, CYP2C9 act 0, CYP2C19 act 0.1 and CYP2C19 inh 92.8*.
Screening CCOc1ccc(S(=O)(=O)N2CCN(c3ccccc3)CC2)c2cccnc12 returned CYP2C9 inh 59.1*, sEH act 9.0, sEH inh -7.0, CYP2C9 act 0.4, CYP2C19 act 0.6 and CYP2C19 inh 36.4.
Screening CC(CNC(=O)c1cc(Cl)ccc1[N+](=O)[O-])NC(=O)c1cc(Cl)ccc1[N+](=O)[O-] (centres undefined) returned CYP2C9 inh 3.3, sEH act 9.7, sEH inh -9.8, CYP2C9 act 1, CYP2C19 act 0.9 and CYP2C19 inh 7.1.
Screening CCc1nc2c(c(SC)nn2-c2ccccc2)c(N)c1C(=O)OC returned CYP2C9 inh 14.9, sEH act 7.1, sEH inh -5.3, CYP2C9 act 0.9, CYP2C19 act 1 and CYP2C19 inh 2.5.
`CCC1(C)Cc2ccccc2-c2nc(-c3ccccc3)oc(=O)c21` (centres undefined) gave CYP2C9 inh 46.3, sEH act 9.3, sEH inh -9.9, CYP2C9 act 0.5, CYP2C19 act 1.2 and CYP2C19 inh -18.5.
Screening O=C(CSc1ccc2nnc(-c3ccccn3)n2n1)Nc1ccc2c(c1)OCO2 returned CYP2C9 inh 30.6, sEH act -7.0, sEH inh 6.2, CYP2C9 act 0.7, CYP2C19 act 1 and CYP2C19 inh 2.3.
For Cc1cccc(OCCC(=O)OCC(=O)N2CCc3ccccc32)c1 the results were CYP2C9 inh -45.3, sEH act 7.3, sEH inh -5.1, CYP2C9 act 1.5, CYP2C19 act 0.5 and CYP2C19 inh 52.9*.
For C=CCONC(=O)c1cc(OCC(F)(F)F)ccc1OCC(F)(F)F the results were CYP2C9 inh 87.3*, sEH act 2.6, sEH inh -3.9, CYP2C9 act 0.1, CYP2C19 act 0.7 and CYP2C19 inh 29.4.
`O=S(=O)(c1cccc2ccccc12)N1CCSC1` gave CYP2C9 inh -416.4, CYP2C9 act 5.2*, CYP2C19 act 0.6 and CYP2C19 inh 37.5.
Screening Cc1ccc(S(=O)(=O)N2CCSC2C(=O)O)cc1 (centres undefined) returned sEH act -7.2 and sEH inh 7.1.
COc1cc(C(=O)NCCc2cn3ccc(C)cc3n2)cc(OC)c1OC was read as CYP2C9 inh 0.5, sEH act -8.0, sEH inh 7.3, CYP2C9 act 1, CYP2C19 act 0.8 and CYP2C19 inh 19.7.
`CCCN(CCC)C(C(=O)Nc1cccc(OC)c1)c1ccccc1` (centres undefined) gave CYP2C9 inh 88.8*, sEH act 2.1, sEH inh 1.9, CYP2C9 act 0.1, CYP2C19 act 0.1 and CYP2C19 inh 88.3*.
`Cc1nn(Cc2ccc(Cl)cc2Cl)c(C)c1NC(=O)NC12CC3CC(CC(C3)C1)C2` gave CYP2C9 inh 18.0, sEH act -77.8, sEH inh 78.5, CYP2C9 act 0.8, CYP2C19 act 1 and CYP2C19 inh 1.1.
COCCCNC(=O)CCn1c(=O)c2ccccc2n(CC(=O)Nc2c(C)cccc2C)c1=O was read as CYP2C9 inh 16.6, CYP2C9 act 0.8, CYP2C19 act 1 and CYP2C19 inh -2.1.
Cc1ccc(NC(=O)CN(C)S(=O)(=O)c2cccc3cccnc23)cc1 was read as CYP2C9 inh 77.8*, sEH act -1.6, sEH inh 2.2, CYP2C9 act 0.2, CYP2C19 act 0.6 and CYP2C19 inh 41.1.
Screening Cc1cc(OC(=O)N2CCOCC2)cc(C)c1Cl returned CYP2C9 inh -25.1, sEH act 4.6, sEH inh -3.6, CYP2C9 act 1.3, CYP2C19 act 0.9 and CYP2C19 inh 6.4.
COc1cc(OC)cc(-c2nc(N)n[nH]2)c1 was read as CYP2C9 inh 13.3, sEH act -0.6, sEH inh 3.5, CYP2C9 act 0.9, CYP2C19 act 0.5 and CYP2C19 inh 51.6*.
For CC(C)=CCCC1=CCC(/C(C)=N/NC(N)=O)CC1 (centres undefined) the results were CYP2C9 inh 19.0, sEH act -3.7, sEH inh 6.3, CYP2C9 act 0.8, CYP2C19 act 0.7 and CYP2C19 inh 26.0.
`Cc1ccc(S(=O)(=O)Nc2c(C)n(C)n(-c3ccccc3)c2=O)cc1C(=O)NCc1ccccn1` gave CYP2C9 inh -0.8, sEH act -9.6, sEH inh 9.2, CYP2C9 act 1, CYP2C19 act 1 and CYP2C19 inh -2.3.
`CC(=O)c1ccc(NC(=O)CSC(C)C)cc1` gave CYP2C9 inh 5.9, sEH act 1.8, sEH inh -1.4, CYP2C9 act 0.9, CYP2C19 act 0.9 and CYP2C19 inh 9.4.
For Cc1ccc(NC(=O)CN2C(=O)S/C(=C\c3cccn3C)C2=O)cc1 the results were CYP2C9 inh 75.7*, sEH act 7.1, sEH inh -7.0, CYP2C9 act 0.2, CYP2C19 act 0.9 and CYP2C19 inh 13.9.
For C=C(C)Cn1c(CCNC(=O)C(C)(C)C)nc2ccccc21 the results were CYP2C9 inh -2.0, CYP2C9 act 1, CYP2C19 act 0.7 and CYP2C19 inh 27.3.
